The list is not random: actives were taken first. Their share in the collection is about 0.82%.
Cardiac RTF inh: cardiac RTF calcium desensitization; IANBD-labeled cardiac RTF, Ca2+ fluorescence; inhibition, % at 7.15 µM; 340,000 compounds, 0.12% hits; AID 493244; P19429+P45379;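 active = inhibition above the mean inhibition of all tested compounds plus 3 SD, cut at about 17% in these data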;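 note: assay run at fixed EC70 calcium of 1.6 mM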
LANA DNA inh: blocks KSHV LANA C-terminal domain binding to DNA | 340,000 compounds, 0.078% hits | inhibition, % at 9 µM | AID 504423 | MBP-C-LANA/FAM-LBS DNA binding, fluorescence polarization;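 active = highest replicate inhibition at or above 60% at 9 µM, even if other replicates fall short; inactive = all replicates below 60% inhibition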
E coli Lon inh: inhibitors of E. coli Lon protease; P0A9M0; purified E. coli Lon protease, fluorescence polarization; inhibition, % at 7.94 µM; 360,000 compounds, 0.42% hits; in the data active = inhibition above about 13%, passing the limit was not always enough
RTF Ca sens act: cardiac RTF calcium sensitization; P19429+P45379; IANBD-labeled TnC RTF fluorescence at EC20 calcium; 0% EC20 calcium, 100% full calcium; activation, % at 7.2 µM; 340,000 compounds, 0.24% hits; AID 493008;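 active = activation above the mean over all tested compounds plus 3 SD, cut at about 30% in these data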;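 note: rise in fluorescence read as greater calcium sensitivity of cardiac thin filaments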
Keap1-Nrf2 PPI: inhibitors of human Keap1-Nrf2 protein-protein interaction | Q14145 | Keap1 Kelch-Nrf2 peptide fluorescence polarization, 1536-well | inhibition, % at 9.4 µM | 340,000 compounds, 0.15% hits | AID 504523; in the data active = inhibition above about 12%;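 note: human Keap1 Kelch domain with fluorescein labeled Nrf2 9mer peptide probe; higher means more block of Keap1 binding to Nrf2 peptide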
E coli Lon conf: E. coli Lon inhibition confirmation; shares compounds with E coli Lon inh; purified E. coli Lon, fluorescence polarization; inhibition, % at 7.94 µM; 1,400 compounds, 31% hits; in the data active = inhibition above about 16%
A number is an active result; – = inactive; · = not tested or not shown.

SMILES	Cardiac RTF inh	LANA DNA inh	E coli Lon inh	RTF Ca sens act	Keap1-Nrf2 PPI	E coli Lon conf
CCOc1ccccc1C(=O)NCCC(=O)O	–	–	17	–	–	–
Cc1c(N/C(=N/S(=O)(=O)c2cc([N+](=O)[O-])ccc2Cl)c2ccccc2)c(=O)n(-c2ccccc2)n1C	–	–	19	–	–	–
Cc1c2ccccc2nc2c(F)c(NC(C)C)c(F)c(F)c12	–	–	107	–	–	194
COc1cc(C2Nc3ccccc3NC3=C2C(=O)CC(C)(C)C3)cc(OC)c1OC (stereo unspecified)	–	–	–	–	–	·
CN(C)CCCn1c(=S)[nH]c2ccccc2c1=O	–	–	–	–	–	·
CC(C)CN(C(=O)CSc1nnc(C2CC2)n1-c1ccccc1)C1CCS(=O)(=O)C1 (stereo unspecified)	–	–	55.9	–	–	54.9
O=c1oc2ccccc2cc1-c1nc(-c2cccs2)cs1	–	–	39.3	–	–	45.5
O=C(OCC(=O)N1CCC(Cc2ccccc2)CC1)c1ccc(CO)cc1	–	–	–	–	–	·
CSCCC(NC(=O)c1ccc(Cl)cc1)C(=O)OCC(=O)Nc1ccc(C#N)cc1 (stereo unspecified)	–	–	35.4	–	–	–
Cc1c(O)c(=O)n(-c2ccccc2)n1C	–	–	–	–	–	·
COc1ccc(C2=CC(c3sccc3C)n3nnnc3N2)cc1 (stereo unspecified)	–	–	–	–	–	·
Cc1ccc(C)c(-n2c3nc(=O)[nH]c(=O)c-3cc3cc([N+](=O)[O-])ccc32)c1	–	–	60	–	–	–
CC(C)(C)S(=O)(=O)N1C[C@@H]2C(=CC[C@H]3C(=O)N(c4ccccc4)C(=O)[C@@H]23)[C@@H]1CCO	–	–	–	–	–	·
CC(C)n1c2ccccc2c2cc([N+](=O)[O-])ccc21	–	–	56.0	–	–	–
CC1(C)CC(=O)C/C(=N/NC(=O)COc2ccc(Cl)cc2Cl)C1	–	–	25	–	–	–
